CBX7 AlphaScr: CBX7 chromodomain binding inhibitors, primary screen, biochemical, AlphaScreen; AlphaScreen His6-CBX7 / biotin-H3K27me3 peptide binding; active compounds read low; hit rate 1.1% among 66,000; AID 1224903, 2016; normalised signal (fraction of DMSO) (no concentration beside the values); in the data active = normalised signal below about 0.5
Target sequence (O95931 whole entry, looked up): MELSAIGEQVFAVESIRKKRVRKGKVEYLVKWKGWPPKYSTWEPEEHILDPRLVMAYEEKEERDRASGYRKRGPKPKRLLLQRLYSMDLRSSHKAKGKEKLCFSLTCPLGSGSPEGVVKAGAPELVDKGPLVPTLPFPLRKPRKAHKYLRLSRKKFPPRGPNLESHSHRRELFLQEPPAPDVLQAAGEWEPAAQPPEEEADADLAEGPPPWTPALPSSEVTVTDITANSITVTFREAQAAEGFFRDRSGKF
* hit, by the source's call; ! = not confirmed by another sample. The full list was thinned out, with hits kept by preference.

SMILES | CBX7 AlphaScr
COc1ccc(OC)c(NC(=O)c2cc3c(n(-c4ccc(C)cc4)c2=O)CCCC3=O)c1 | 0.961
COc1nc(OC)nc(-n2cnc(NC(=O)Nc3ccc(Cl)cc3)n2)n1 | 0.245*
Cc1nn(Cc2ccc(Cl)cc2Cl)c(C)c1NC(=O)c1ccccc1F | 1.05
COc1ccc(NC(=O)c2c(NCc3cccnc3)sc3c2CCC(C)C3)c(OC)c1 (stereo unspecified) | 0.462*
COc1ccc(CNc2nc(SCC(=O)Nc3cc(C)[nH]n3)nc3ccccc23)cc1 | 0.373*
O=C(c1ccc2c(c1)N(Cc1ccccc1)CCS2)N1CCN(c2ccc(Cl)cc2)CC1 | 0.623
CC(=O)N1c2ccc(S(=O)(=O)NCc3ccc(C)cc3)cc2CC1C (stereo unspecified) | 0.997
CCn1cc(C(=O)N2CCN(c3ccccn3)CC2)c(=O)c2ccc(C)nc21 | 1.03
Fc1cccc(Cl)c1-c1noc(-c2cc(-c3ccncc3)nc3ccccc23)n1 | 0.924
O=C(NCc1ccccc1F)C12CC3CC(C1)CC(n1cncn1)(C3)C2 | 0.96
Cc1ccc(Cn2cc(C(=O)c3ccccc3)c(=O)c3cc(C)ccc32)cc1 | 0.44*
CCC1CCCCN1S(=O)(=O)c1ccc(C(=O)Nc2nnc(C)o2)cc1 (stereo unspecified) | 0.0944*
CCCCN(CC)S(=O)(=O)c1ccc(C(=O)Nc2nnc(CC)o2)cc1 | 0.0788*
CCOC(=O)c1cnc2c(C)cc(C)cc2c1Nc1ccc(F)cc1 | 1.23
COc1ccccc1Nc1cc(C(=O)NCCN(C)Cc2ccccc2)c2ccccc2n1 | 1.19
O=C(Nc1nc(-c2ccncc2)cs1)c1cccc(Oc2ccccc2)c1 | 0.915
CCC1CCCCN1S(=O)(=O)c1ccc(C(=O)Nc2nnc(-c3ccc(OC)cc3)o2)cc1 (stereo unspecified) | 0.788
c1ccc(-c2cnc(SC(c3ccccc3)c3ccccc3)[nH]2)cc1 | 0.822
CC1(c2ccccc2)CC(O)CC(c2ccccc2)N1 (stereo unspecified) | 1.04
O=C(CS(=O)(=O)c1nc(-c2ccccc2)cn1-c1ccc(Cl)cc1)Nc1ccc(F)cc1 | 0.856
Cc1cc(C)c2cccc(NC(=O)COc3ccc4oc5c(c4c3)CCCC5)c2n1 | 1.03
O=C(O)c1c[nH]c2ccc(S(=O)(=O)NCc3ccc4c(c3)OCO4)cc2c1=O | 0.477*
CC1CCCN(S(=O)(=O)c2ccc(C(=O)Nc3nc(-c4ccncc4)cs3)cc2)C1 (stereo unspecified) | 1.05
COc1cc(-c2nc(-c3ccc(C)c(C)c3)c(-c3ccccc3)[nH]2)cc2c1OCO2 | 0.705
O=C(O)c1ccc(Nc2nc(-c3ccccn3)cs2)cc1 | 0.181*
SMILES | CBX7 AlphaScr
O=C(O)c1cccc(Nc2nc(-c3ccncc3)cs2)c1 | 0.969
Cc1cccc(OCCn2c(C)nc3ccccc32)c1 | 1.15
COc1ccc(C(=O)c2cn(Cc3ccc(Cl)cc3)c3ccccc3c2=O)cc1 | 0.624
COc1ccc(OC)c(NC(=O)c2c(NCc3cccnc3)sc3c2CCCC3)c1 | 0.6
CC1CC(C)CN(C(=O)c2ccc3c(c2)N(Cc2ccccc2Cl)C(=O)c2ccccc2S3)C1 (stereo unspecified) | 0.936
COc1cccc(-n2ccnc2SCC(=O)Nc2ccccc2F)c1 | 0.535
Cc1ccc(C(c2ccccc2)N2CCN(CCCc3c[nH]c4ccccc34)CC2)cc1 (stereo unspecified) | 0.488*
CNS(=O)(=O)c1cc(-c2nnc(Nc3cccc(Cl)c3)c3ccccc23)ccc1C | 1.11
Cc1ccccc1C(=O)Nc1ccccc1NC(=O)c1c(-c2ccccc2Cl)noc1C | 1
COc1ccc(-c2nc3cnccn3c2NC2CCCCC2)cc1 | 1.32
CN(c1ccccc1)S(=O)(=O)c1ccc(C(=O)Nc2nnc(-c3cccs3)o2)cc1 | 0.983
CCOC(=O)C1CCN(C(=O)C2CCN(S(=O)(=O)c3cnc[nH]3)CC2)CC1 | 1.13
CC(CCc1ccccc1)NC(=O)c1cc(Nc2ccc(C(C)C)cc2)nc2ccccc12 (stereo unspecified) | 1.45
Cc1cc(C)n(-c2nc3ccccc3nc2Nc2ccc(C)c(Cl)c2)n1 | 2.23
Cc1cc(C)c(-c2csc(NC(=O)c3cccc(Oc4ccccc4)c3)n2)c(C)c1 | 1.1
Oc1ccc(Nc2nc(-c3ccccc3Cl)nc3ccccc23)cc1 | 0.795
O=S1(=O)N=C(Nc2nc(-c3ccccc3)cs2)c2ccccc21 | 0.949
COc1ccc(N2CCN(Cc3nc(-c4ccc(C)cc4)no3)CC2)cc1 | 0.316*
C=CCN(CC=C)S(=O)(=O)c1ccc(C(=O)Nc2nnc(CC)o2)cc1 | 0.064*
CCn1cnc2cc(NCc3ccc(C)cc3)ccc21 | 0.524
O=C(CCN1Cc2ccccc2C1)Nc1c2c(nc3c1CCC3)CCCC2 | 0.949
COc1cc(OC)cc(-c2nnc(NC(=O)c3ccc(S(=O)(=O)N4CCOCC4)cc3)o2)c1 | 0.85
COc1ccc(-c2nc(C(=O)NC(C)CCc3ccccc3)c(C)o2)cc1OC (stereo unspecified) | 0.958
CC(=O)Nc1nc(C)c(-c2csc(Nc3ccc(O)cc3)n2)s1 | 0.893
CCOc1ccccc1NC(=O)c1cc2c(s1)-c1c(C)cccc1OC2 | 1.61
SMILES | CBX7 AlphaScr
Cc1ccn2c(-c3csc(Nc4ccccc4Cl)n3)c(C)nc2c1 | 0.83
Cc1ccc2c(c1)c(=O)c(C(=O)c1ccccc1)cn2Cc1ccc(F)cc1 | 0.706
Cn1c(=N)n(CCOc2ccc(Cl)cc2)c2ccccc21 | 1.13
COc1ccc(-c2cc3nc(C)c(CCC(=O)Nc4ccc(C)cc4)c(C)n3n2)c(OC)c1 | 1.06
COc1ccccc1C(=O)c1nc(-c2ccccc2)no1 | 1.05
CCc1ccc(NS(=O)(=O)c2ccc3[nH]cc(C(=O)NC(C)c4ccccc4)c(=O)c3c2)cc1 (stereo unspecified) | 0.885
Oc1ccccc1-c1nc(Nc2cccc(C(F)(F)F)c2)c2ccccc2n1 | 1.17
CCOc1cc2c(cc1OCC)C(c1cc(Cl)cc(Cl)c1O)NCC2 (stereo unspecified) | 0.857
COc1ccccc1Nc1nc(-c2sc(N)nc2C)cs1 | 0.372*
Cc1cc(N2CC(C)CC(C)C2)nc2ccc(NC(=O)CCC(=O)NCc3ccc(F)cc3)cc12 (stereo unspecified) | 1.04
COc1ccc(C2C(=O)N(C3CCCCC3)CC(=O)N2C2CC2)cc1OC (stereo unspecified) | 1.02
CN(C(=O)Cn1nc(Cc2ccncc2)c2ccccc2c1=O)c1ccc(Br)cc1 | 0.999
O=C(CCCN1C(=O)c2cccnc2C1=O)Nc1ccc(F)c(F)c1 | 1.1
COc1ccccc1CNC(=O)c1cc(Sc2ccc(C)cc2)nc2ccccc12 | 1.18
CCc1cc2c(oc(=O)c3ccccc32)c(CN2CCN(C)CC2)c1O | 0.345*
CC(C)Cn1c(CCCNC(=O)Cc2ccccc2)nc2ccccc21 | 1.1
CC1CCCN(S(=O)(=O)c2ccc(C(=O)Nc3nnc(-c4cccs4)o3)cc2)C1 (stereo unspecified) | 1.04
CCOC(=O)N1CCC(N2Cc3cccc(C(=O)NCCCN4CCCC4=O)c3C2=O)CC1 | 1.04
CCOc1ccc(CCNC(=O)CN2CCN(Cc3cccc(Cl)c3)C2=O)cc1OCC | 0.823
O=C(c1ccc2c(c1)N(Cc1ccccc1)C(=O)c1ccccc1S2=O)N1CCc2ccccc2C1 (stereo unspecified) | 0.79
Cc1nc(C)c(-c2csc(Nc3ccc(N(C)C)cc3)n2)s1 | 0.0536*
CCCc1noc(-c2cc(-c3ccncc3)nc3ccccc23)n1 | 0.436*
CCOc1ccccc1NC(=O)CSc1nccn1-c1cc(C)cc(C)c1 | 0.63
Cc1ccc(S(=O)(=O)N2CC=C(C(=O)NC3CCCCC3C)CC2)cc1 (stereo unspecified) | 0.971
CCc1nnc(NC(=O)c2ccc(C(C)(C)C)cc2)s1 | 0.985
SMILES | CBX7 AlphaScr
COC(=O)CSc1nnc(Cc2cc(=O)[nH]c(=O)[nH]2)n1-c1ccc(Cl)cc1 | 0.833
Cc1ccc2c(c1)c1c(n2CC(O)CN2CCCCC2C)CCCC1 (stereo unspecified) | 0.822
Cc1ccc2oc(-c3cccc(NC(=O)c4ccccc4Cl)c3)nc2c1 | 0.919
CC(C)n1cnc2cc(NCc3ccc(Cl)cc3)ccc21 | 0.405*
O=C(CCCN1C(=O)c2cccnc2C1=O)Nc1cccc(Cl)c1 | 0.798
COCCNC(=O)CNC(=O)c1nn(-c2ccc(OC)cc2)c(=O)c2ccccc12 | 0.985
COc1ccc(OC)c(CNc2sc3c(c2C(=O)Nc2cc(OC)ccc2OC)CCCC3)c1 | 0.579

Bioassay records: PubChem BioAssay, Bradner/Qi Labs at DFCI
